“And” between values parts separate entries of the source, which are not always exact repeats. Equal values may be shown once. Hit rate of the full screen: of about 320,000 compounds, about 22,000 (6.9%) were called active. Where a call stands in place of a potency, no number is given. Roughly 27% stayed inconclusive and do not appear here. Calls come from the whole dose curve; as a rule, active = well fitted inhibition curve with a large enough effect; inconclusive = small, poorly fitted or top-dose-only effect, or another doubt; inactive = no such curve, though single readings can be large or run the other way. Only a selection was taken, and actives are over-represented in it overall.
experiment: Primary qHTS for delayed death inhibitors of the malarial parasite plastid, 96 hour incubation; conditions: P. falciparum luciferase reporter growth; series mostly up to 28.7 µM
Method in brief: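 P. falciparum expressing integrated firefly luciferase grown in erythrocytes (2% hematocrit, 0.05% parasitemia final) with compounds for 96 hours at 37 C, 5% CO2. Growth inhibition read as loss of luminescence after adding luciferase detection reagent.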
Potency is the fitted concentration of half-maximal effect.

Structure (SMILES) | Potency
O=C(CSc1nc2ccccc2c(=O)n1-c1ccc(F)cc1)NC1CC1 | inactive
CC(=O)c1sc(NC(=O)c2ccc(C)cc2)nc1C | inactive
S=C(NCc1ccc(Cl)cc1)NC1CCCCC1 | inactive
CN(CC(=O)NCc1ccncc1)S(=O)(=O)c1ccc(Br)cc1 | inactive
CCOc1ccccc1N1C(=O)CC(Sc2nccc(C)n2)C1=O (stereo not drawn) | inactive
CCOC(=O)CNC(=O)CSc1ncccc1-c1nc2ccccc2[nH]1 | inactive
COc1cc(/C=C/CO)cc(OC)c1O[C@@H]1O[C@H](CO)[C@@H](O)[C@H](O)[C@H]1O | inactive
O=C(Oc1ccc(Br)cc1)c1cccnc1 | inactive
CC(C)C(NC(=O)c1c(F)cccc1F)C(=O)NCc1ccncc1 (stereo not drawn) | inactive
CCc1c(C)sc(NC(=O)/C=C/c2ccc3c(c2)OCO3)c1C(=O)OC | inactive
CC(C)c1c(C(=O)N/N=C/c2ccccc2C(=O)O)nnn1-c1nonc1N | inactive
COc1ccc(C2CC(c3cccs3)=NN2c2ccccc2)cc1 (stereo not drawn) | inactive
N#CCCN(C(=O)COC(=O)C1CCN(c2ccc(C(F)(F)F)cn2)CC1)c1ccc(F)cc1 | inactive
CCC1CCC2(CC1)NC(=O)N(CC(=O)Nc1ccc(OC)cc1)C2=O (stereo not drawn) | inactive
CC(OC(=O)CNC(=O)c1ccc(Cl)c([N+](=O)[O-])c1)C(=O)NCc1ccco1 (stereo not drawn) | inactive
CCn1c(=S)sc2c(=O)n(CC(=O)Nc3ccc(OC)cc3)c(C)nc21 | inactive
COc1cccc(C2=CC(=O)C[C@H](c3ccc(F)cc3)C2)c1OC | inactive
Cc1nn(-c2ccccc2)c(C)c1NC(=O)COC(=O)c1cc(Cl)ccc1O | inactive
CCOC(=O)C1C(c2ccc(Cl)cc2)NC(=S)NC1(O)C(F)(F)F (stereo not drawn) | inactive
CC(=O)Nc1ccc(NC(=O)C(C)OC(=O)C2CC(=O)N(CCc3ccccc3)C2)cc1 (stereo not drawn) | inactive
O=C(Nc1ccc2c(c1)OCCO2)C(c1ccc(F)cc1)N1CCCCC1 (stereo not drawn) | 8.28 µM (active)
COc1ccc(N2CCN(CCNC(=O)Nc3cc(Cl)ccc3Cl)CC2)cc1 | 5.22 µM (active)
CCN(CC)c1ccc(/C=N/NC(=O)CNC(=O)c2cccnc2)cc1 | inactive
Cc1nc2nc(C)c(CCC(=O)N3CCC4(CC3)OCCO4)c(C)n2n1 | 11.7 µM (active)
CCn1cc(C(=O)N2CCN(Cc3ccc4c(c3)OCO4)CC2)c2cc(OC)c(OC)cc2c1=O | inactive
CCC(CC)C(=O)N1CC(=O)Nc2ccc(Br)cc2C1c1ccccc1 (stereo not drawn) | 8.28 µM (active)

Structure (SMILES) | Potency
C/C(Cc1ccccc1)=N\NC(=O)CNC(=O)c1ccccc1Cl | inactive
Oc1c(Cl)cc(Cl)cc1/C=N/c1ncn[nH]1 | inactive
COc1ccc(C(=O)N2CCN(c3ccc(C(C)=O)cc3F)CC2)cc1S(=O)(=O)NC1CC1 | inactive
O=C(CSc1nnc(-c2ccccn2)n1-c1ccccc1)Nc1ccc2c(c1)OCO2 | inactive
COc1ccccc1C(=O)NCCC(=O)NC1=NCCS1 | inactive
CC1CCN(CC(=O)Nc2nccs2)CC1 | inactive
CC(Sc1nnc(-c2cccs2)n1C1CC1)C(=O)NCC1CCCO1 (stereo not drawn) | inactive
COc1ccc(NC(=O)C2CCCN(S(=O)(=O)c3cccc4cccnc34)C2)cc1OC (stereo not drawn) | 10.4 µM (active)
O=C(c1ccncc1)N1CCN(S(=O)(=O)c2cccc([N+](=O)[O-])c2)CC1 | inactive
Cc1ccc2nc(/C(C#N)=C\c3ccc(OC(=O)c4cccs4)cc3)[nH]c2c1 | 9.28 µM (active)
COc1ccc(NS(=O)(=O)c2ccc(Oc3c(C#N)cccc3C#N)cc2)cc1 | inactive
Cc1ccc(NC(=O)CSc2nnc(CNC(=O)c3ccccc3F)o2)cc1 | inactive
CSc1ccc(C(=O)C2CCCN(C(=O)c3ccc(C)nc3)C2)cc1 (stereo not drawn) | inactive
Cc1cccc(NS(=O)(=O)c2ccc(C(=O)NCC(C)(C)N3CCOCC3)cc2)c1C | inactive
Cc1no[n+]([O-])c1COc1ccccc1/C=C1\NC(=S)NC1=O | 10.4 µM (active)
O=C(/C=C/c1ccco1)NC(=S)N1CCCCC1 | inactive
Cc1cc(-c2ccc(S(=O)(=O)N3CCc4ccccc4C3)s2)on1 | inactive
COc1ccc(Cc2nnnn2CC(=O)O)cc1 | 1.65 µM (active)
FC(F)(F)C1CCCN(c2nsc3ccccc23)C1 (stereo not drawn) | inactive
CCCCn1c(N)c(N(CCOC)C(=O)c2cccc(OCc3ccccc3)c2)c(=O)[nH]c1=O | inactive
CCN(CC)c1ccc(/C=N/NC(=O)CNC(=O)c2cccs2)cc1 | inactive
CCCCn1c(-c2cccc(C)c2)nc2cc3[nH]c(=O)c(C(C)C)nc3cc21 | 4.15 µM (active)
NCCCCC(N)C(=O)O (stereo not drawn) | inactive
COc1cccc(-c2nc(CS(=O)CC(=O)NCc3ccc(F)cc3)c(C)o2)c1 (stereo not drawn) | inactive
COc1ccc(C(=O)Nc2cc(C)c(NC(=O)c3ccccc3OC)cn2)cc1 | inactive
CCOC(=O)c1sc(NC(=O)CSc2nc3c(c(=O)n2-c2ccccc2)SCC3)c(C(=O)OCC)c1C | 3.7 µM (active)

Structure (SMILES) | Potency
Cc1ccccc1N1CCN(S(=O)(=O)c2ccc3ccccc3c2)CC1 | inactive
Oc1c(Cl)cc(Cl)c(Cl)c1Cc1c(O)c(Cl)cc(Cl)c1Cl | 12 µM (active) and 9.28 µM (active)
CCN(CC)CCN(C(=O)c1cccc([N+](=O)[O-])c1)c1nc2ccc(OC)cc2s1 | inactive
COC(=O)c1cn(-c2ccccc2)nc1-c1cccnc1 | 7.38 µM (active)
O=C(c1ccc(OC2CCN(C/C=C/c3ccc(F)cc3)CC2)cc1)N1CCCCC1 | inactive
Nc1nc(-c2ccccc2)cc(-c2ccccc2)n1 | inactive
Cc1cc(O)c(C2(O)C(=O)Nc3ccccc32)cc1C (stereo not drawn) | inactive
CC(=O)Nc1cccc(C(=O)Nc2nc(C)cs2)c1 | inactive
Cc1ccc(S(=O)(=O)N(CC(=O)Nc2cccnc2)c2ccc(Br)cc2)cc1 | inactive
CC(=O)Oc1ccc(N(C(C)=O)S(=O)(=O)c2ccc3ccccc3c2)cc1Br | inactive
CCCn1nnnc1NCc1ccc(OC)cc1 | inactive
Cc1cn([C@H]2CC(F)[C@@H](CO)O2)c(=O)[nH]c1=O (stereo partly drawn) | inactive
CC(C)n1c(COc2ccccc2)nc2ccccc21 | inactive
CN1CCN(c2ccc(NC(=O)COc3ccc(Cl)cc3Cl)cc2)CC1 | inactive
COc1cc(Cl)ccc1OCc1cc(C(=O)N2CC[C@@H]3CCCC[C@H]3C2)no1 | inactive
CCC(CC)c1nnc(NC(=O)C2=COCCO2)s1 | inactive
CC(C)c1ccc(OCC(O)CN2CCN(c3ccccn3)CC2)cc1 (stereo not drawn) | inactive
O=C(O)c1c(NC(=O)N2CCCC2)sc2c1CCCC2 | inactive
CCn1c(SCC(=O)Nc2sc(C)c(C)c2C#N)nnc1C1CC1 | inactive
C#CCOCCOCCOCCNc1nc(N2CCN(C(=O)CCCCCCCCCCNC(=O)[C@H](CCCCN)n3cc(C)nn3)CC2)nc(N2CCN(C(=O)CCCCCCCCCCNC(=O)[C@H](CO)n3cc(CCCSC)nn3)CC2)n1 | 0.294 µM (active)
COc1cc(C(=O)OC2CCOC2=O)c([N+](=O)[O-])cc1OC (stereo not drawn) | inactive
COc1cc(OC)c(-n2cc(-c3ccc(Cl)cc3)[nH]c2=O)cc1Cl | inactive
O=C(c1cccs1)N1CCN(Cc2ccc3c(c2)OCO3)CC1 | inactive
O=C(CN1CCc2cc3c(cc2C1)OCCCO3)Nc1ccccc1 | inactive
C=CCC1(CC=C)CCCN1C(=O)CC1C(=O)NCCN1Cc1ccccc1OC (stereo not drawn) | 10.4 µM (active)
CC/C=C/C(=O)N1CC2(CC(c3cccc(NC(=O)CC)c3)=NO2)C[C@H]1C(N)=O (stereo partly drawn) | inactive

Structure (SMILES) | Potency
C/C=C(\C)C(=O)N1CC2(CC(c3cccc(NC(=O)CCCCC)c3)=NO2)C[C@@H]1C(N)=O (stereo partly drawn) | inactive
COc1cc(C(=S)NC2CCCCC2)ccc1O | 4.15 µM (active)
Cc1nc2ccccn2c(=O)c1NC(=O)c1cccs1 | inactive
COc1cc(CN2CCC(C(N)=O)CC2)ccc1OCc1ccccc1 | inactive
Cc1ccccc1OCC(=O)Nc1nc(C)c(C(=O)N(C)C)s1 | inactive
CCOc1cccc(SCc2noc(C(=O)NC(C)C)c2C(=O)O)c1 | inactive
CC(C)=CC(=O)Nc1nnc(-c2ccc(F)cc2)s1 | inactive
CCn1c(=N)c(C(=O)NCCCOC)cc2c(=O)n3cccc(C)c3nc21 | inactive
O=C(CSc1nc2ccccc2[nH]1)Nc1nc(-c2ccccc2)c(-c2ccccc2)o1 | 13.1 µM (active)
Cn1c(=O)c2ccccc2n(CC(=O)Nc2ccc3c(c2)OCCO3)c1=O | inactive
CC1CCN(C(=O)COC(=O)c2cc(S(=O)(=O)N3CCOCC3)ccc2Cl)CC1 | inactive
COc1ccc(C2CC(c3ccc([N+](=O)[O-])cc3)=NN2C(C)=O)cc1 (stereo not drawn) | inactive
O=C(Nc1ccc(N2CCOCC2)c(Cl)c1)c1ccc(S(=O)(=O)N2CCOCC2)cc1 | inactive
CN(CCc1ccccn1)C(=O)c1ccc(OC2CCN(Cc3ccccn3)CC2)cc1 | inactive
CN(C)c1ccc(N/C=C/C(=O)C(F)(F)F)cc1 | 6.57 µM (active)
CCOC(=O)C1=C(C)N=c2s/c(=C\C(=O)OC)c(=O)n2C1c1ccc(OC)cc1 (stereo not drawn) | inactive
Cc1cc(C)n(-c2nnc(N3CCN(c4ccccc4)CC3)nn2)n1 | 0.329 µM (active)
O=C(N/N=C/c1ccccn1)c1ccc(S(=O)(=O)N2CCCCCC2)cc1 | inactive
O=C(CCc1ccccc1)NCc1cccnc1 | inactive
COC(=O)COc1ccc(S(=O)(=O)N2CCOCC2)cc1 | inactive
CCC1CCCCN1C(=O)CSc1nc2c(c(=O)n1C)SC(C)C2 (stereo not drawn) | 1.47 µM (active)
CN(C1CCS(=O)(=O)C1)S(=O)(=O)c1ccc2ccccc2c1 (stereo not drawn) | inactive
CCn1cc(C(=O)NCC(=O)NC(C)(C)CO)c(=O)c2cc3c(cc21)OCO3 | inactive
CC(=O)N1CCN(C(=O)C2(NC(=O)Nc3ccc(C)cc3)CCCCC2)CC1 | inactive
Cc1n[nH]c(C)c1S(=O)(=O)N1CCCC(C(=O)Nc2ccc(Br)cc2)C1 (stereo not drawn) | inactive

From PubChem BioAssay AID504834 (National Center for Advancing Translational Sciences (NCATS), 2011)
